16 compounds from PubChem BioAssay (EPA / NIEHS) can be followed below.

Results filed as inconclusive are left out. Activity calls are given as the source filed them. Rule for the calls: active = hit-call score of the fitted dose curve at least 0.9, where 1 is the maximum; inconclusive = response in the unintended direction; inactive = score below 0.9.

As a reminder, the AC50 is the concentration at which the activity in the assay is half-maximal.

Chain of human Esterase Plasma (ES), BCHE (gene 590) (P06276 whole entry, looked up): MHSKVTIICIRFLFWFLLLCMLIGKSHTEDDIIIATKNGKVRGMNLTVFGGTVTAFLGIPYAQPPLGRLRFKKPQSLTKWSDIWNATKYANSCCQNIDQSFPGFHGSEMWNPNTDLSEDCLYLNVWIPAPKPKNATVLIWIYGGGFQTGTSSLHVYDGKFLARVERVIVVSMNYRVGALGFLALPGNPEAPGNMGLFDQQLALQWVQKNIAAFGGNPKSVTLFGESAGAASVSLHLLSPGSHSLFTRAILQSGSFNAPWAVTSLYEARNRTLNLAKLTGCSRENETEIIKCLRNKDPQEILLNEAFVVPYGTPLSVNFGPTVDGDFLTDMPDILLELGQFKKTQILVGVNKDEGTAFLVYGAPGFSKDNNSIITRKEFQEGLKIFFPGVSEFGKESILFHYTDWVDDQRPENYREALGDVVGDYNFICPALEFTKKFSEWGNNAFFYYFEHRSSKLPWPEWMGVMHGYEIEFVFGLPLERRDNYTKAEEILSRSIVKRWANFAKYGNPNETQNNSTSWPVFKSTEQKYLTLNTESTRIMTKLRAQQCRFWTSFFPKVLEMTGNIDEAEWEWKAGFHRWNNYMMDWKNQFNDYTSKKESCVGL
Chain of human Janus Kinase 2 (Jak2), JAK2 (gene 3717) (O60674 whole entry, looked up): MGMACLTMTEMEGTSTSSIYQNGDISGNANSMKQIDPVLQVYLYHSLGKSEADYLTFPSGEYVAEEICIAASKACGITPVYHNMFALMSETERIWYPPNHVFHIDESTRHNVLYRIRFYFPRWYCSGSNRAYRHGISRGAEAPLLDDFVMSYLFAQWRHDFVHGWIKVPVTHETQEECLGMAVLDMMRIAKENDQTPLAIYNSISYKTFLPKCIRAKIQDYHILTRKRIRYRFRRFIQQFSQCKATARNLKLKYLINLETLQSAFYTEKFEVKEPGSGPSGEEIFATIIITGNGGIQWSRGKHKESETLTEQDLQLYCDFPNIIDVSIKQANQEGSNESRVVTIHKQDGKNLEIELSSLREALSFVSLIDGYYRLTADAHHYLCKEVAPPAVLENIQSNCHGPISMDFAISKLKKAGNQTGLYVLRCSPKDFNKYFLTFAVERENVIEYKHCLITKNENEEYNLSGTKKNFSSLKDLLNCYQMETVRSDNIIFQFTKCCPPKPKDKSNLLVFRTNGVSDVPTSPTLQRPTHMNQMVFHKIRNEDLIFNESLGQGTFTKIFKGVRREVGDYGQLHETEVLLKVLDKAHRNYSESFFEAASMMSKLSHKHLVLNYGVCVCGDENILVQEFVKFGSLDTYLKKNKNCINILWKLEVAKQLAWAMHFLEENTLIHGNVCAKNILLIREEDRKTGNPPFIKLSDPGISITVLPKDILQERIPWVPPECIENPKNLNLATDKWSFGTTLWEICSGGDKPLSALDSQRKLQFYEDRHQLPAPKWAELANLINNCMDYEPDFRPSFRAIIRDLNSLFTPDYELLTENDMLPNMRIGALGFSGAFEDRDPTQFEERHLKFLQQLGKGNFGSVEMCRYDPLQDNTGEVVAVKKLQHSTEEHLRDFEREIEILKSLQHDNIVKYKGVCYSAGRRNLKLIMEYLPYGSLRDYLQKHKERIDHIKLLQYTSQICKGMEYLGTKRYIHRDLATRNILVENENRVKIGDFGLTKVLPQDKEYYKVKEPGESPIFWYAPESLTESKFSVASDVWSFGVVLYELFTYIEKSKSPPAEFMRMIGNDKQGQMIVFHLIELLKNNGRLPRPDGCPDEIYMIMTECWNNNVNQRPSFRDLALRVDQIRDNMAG

The first test has as its target human Esterase Plasma (ES), BCHE (gene 590) (UniProt P06276). Put plainly: NVS_ENZ_hES: NovaScreen (NVS) Enzymatic Assay for human Esterase Plasma (ES) (AID 2283157). Summed up: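 Cell-free enzyme assay using esterase extracted from human plasma; colorimetric absorbance read 0.25 hour after dosing. Single-concentration duplicate screen at 25 uM, then concentration-response up to 50 uM; loss of signal scored against DMSO baseline.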
For the compound `Cc1cc(CCN2CCN(c3nsc4ccccc34)CC2)cc2c1NC(=O)CC2(C)C`, the half-maximal activity concentration (AC50) is 22.2 µM (active).
For the compound `CCN(CC)CCNc1ccc(CNC=O)c2sc3ccc(OC)cc3c(=O)c12`, the AC50 is 0.751 µM (active).
With `CCCOc1sc(C(=O)N2CCC(c3cc(CN)ccc3F)CC2)c(C)c1Br`, the AC50 was 8.81 µM (active).
Turning to `CC#C[C@]1(O)CC[C@H]2[C@@H]3CCC4=CC(=O)CCC4=C3[C@@H](c3ccc(N(C)C)cc3)C[C@@]21C`, the AC50 was 4.97 µM (active).
Regarding `Oc1cc2ccccc2c2ccccc12`, the AC50 was 14.1 µM (active).

The target in another test is Glycogen synthase kinase-3 beta (Homo sapiens) (UniProt P49841). In words: NVS_ENZ_hGSK3b: NovaScreen (NVS) Enzymatic Assay for human Glycogen Synthase Kinase-3 beta (GSK3b) (AID 2283165). A digest of the protocol: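 Recombinant enzyme with specific fluorescent substrate, 1 h, product separated by electrophoretic mobility shift. Primary duplicate screen at 25 uM; actives (e.g. 30% inhibition) followed in singleton concentration-response to 50 uM. Signal loss fitted versus DMSO.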
Chain of Glycogen synthase kinase-3 beta (Homo sapiens) (P49841 whole entry, looked up): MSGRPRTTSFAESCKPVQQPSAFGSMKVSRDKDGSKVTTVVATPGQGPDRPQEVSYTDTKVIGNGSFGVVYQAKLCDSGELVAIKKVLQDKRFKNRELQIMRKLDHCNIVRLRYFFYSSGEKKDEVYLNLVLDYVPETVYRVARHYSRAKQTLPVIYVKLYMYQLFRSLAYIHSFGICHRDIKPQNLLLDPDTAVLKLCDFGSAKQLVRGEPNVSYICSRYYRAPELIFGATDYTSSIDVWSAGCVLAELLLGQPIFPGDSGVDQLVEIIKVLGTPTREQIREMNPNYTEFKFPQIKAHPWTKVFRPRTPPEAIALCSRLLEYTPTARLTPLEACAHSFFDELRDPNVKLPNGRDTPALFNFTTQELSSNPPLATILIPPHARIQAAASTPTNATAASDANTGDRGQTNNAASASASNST
As for `Cc1cc(CCN2CCN(c3nsc4ccccc34)CC2)cc2c1NC(=O)CC2(C)C`, the compound was called inactive.
As to `CCCCCCCCCCCCc1ccccc1S(=O)(=O)O`, the AC50 is 14.2 µM (active).
Consider `ClC1=C(Cl)C(Cl)(Cl)C(Cl)=C1Cl`, for which the result was inactive.
Regarding `COCC(C)OCC(C)O` (stereo not drawn), the call was inactive.
The same measure, in the same setting: with `O=c1c(-c2ccc(O)cc2)coc2cc(O)ccc12` the entry was “inactive”; with `N#C[C@@H]1CC(F)(F)CN1C(=O)CNC1CC2CCC(C1)N2c1ncccn1` (stereo partly drawn), “inactive”.
In the case of `Cc1oc(-c2ccccc2)nc1CCOc1ccc(C[C@H](Nc2ccccc2C(=O)c2ccccc2)C(=O)O)cc1`, the call was inactive.
With `CCCCCCCCOC(=O)CCCCCCCCC(=O)OCCCCCCCC`, the compound was classed as inactive.
As to `O=C(O)Cc1cc(I)c(Oc2cc(I)c(O)c(I)c2)c(I)c1`, the compound was called inactive.

A further test concerns the target human Janus Kinase 2 (Jak2), JAK2 (gene 3717) (UniProt O60674). Put plainly: NVS_ENZ_hJak2: NovaScreen (NVS) Enzymatic Assay for human Janus Kinase 2 (Jak2) (AID 2283169). Summed up: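 Cell-free recombinant human JAK2 enzyme activity assay, fluorescence/electrophoretic mobility shift read 1 h after dosing. Screened in duplicate at 25 uM, then concentration-response up to 50 uM; activity as signal loss relative to DMSO.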
For the compound `Cc1cc(CCN2CCN(c3nsc4ccccc34)CC2)cc2c1NC(=O)CC2(C)C`, the outcome was inactive.
Regarding `CCCCCCCCCCCCc1ccccc1S(=O)(=O)O`, the AC50 was 18.5 µM (active).
As to `CCCCCCCCCCCCCCCS(=O)(=O)Oc1ccccc1`, the call was inactive.
As for `COCC(C)OCC(C)O` (stereo not drawn), the call was inactive.
In the case of `CCN(CC)CCNc1ccc(CNC=O)c2sc3ccc(OC)cc3c(=O)c12`, the call was inactive.
Turning to `CC(C)(C)CC(C)(C)c1ccc(O)c(-n2nc3ccccc3n2)c1`, the compound was called inactive.
As to `CCCCCCCCOC(=O)CCCCCCCCC(=O)OCCCCCCCC`, the compound was called inactive.
With `O=C(O)Cc1cc(I)c(Oc2cc(I)c(O)c(I)c2)c(I)c1`, the result was inactive.
Consider `Oc1cc2ccccc2c2ccccc12`, for which the AC50 is 25 µM (active).
For the compound `C=C(C)C(=O)OCCC(F)(F)C(F)(F)C(F)(F)C(F)(F)C(F)(F)C(F)(F)F`, the compound was classed as inactive.

In the next test the target is human c-Jun N-terminal Kinases (JNK2), MAPK9 (gene 5601) (UniProt P45984). In words: NVS_ENZ_hJNK2: NovaScreen (NVS) Enzymatic Assay for human c-Jun N-terminal Kinases (JNK2) (AID 2283171). A digest of the protocol: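 Cell-free recombinant human JNK2 activity assay; fluorescent substrate and product separated by electrophoretic mobility shift, read 1 h after dosing. Primary duplicate screen at 25 uM; actives run in concentration-response up to 50 uM, relative to DMSO.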
Chain of human c-Jun N-terminal Kinases (JNK2), MAPK9 (gene 5601) (P45984 whole entry, looked up): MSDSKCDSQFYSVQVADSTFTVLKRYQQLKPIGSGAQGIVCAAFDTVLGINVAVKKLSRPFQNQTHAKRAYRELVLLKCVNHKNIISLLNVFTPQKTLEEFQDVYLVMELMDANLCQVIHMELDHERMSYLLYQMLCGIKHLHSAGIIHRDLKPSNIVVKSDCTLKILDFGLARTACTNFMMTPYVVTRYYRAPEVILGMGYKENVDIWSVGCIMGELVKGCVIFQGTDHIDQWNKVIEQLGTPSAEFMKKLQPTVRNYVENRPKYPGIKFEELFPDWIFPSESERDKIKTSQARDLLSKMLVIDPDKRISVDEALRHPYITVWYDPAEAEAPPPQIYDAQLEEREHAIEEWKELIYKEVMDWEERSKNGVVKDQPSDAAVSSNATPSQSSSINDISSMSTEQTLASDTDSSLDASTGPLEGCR
Turning to `CCCCCCCCCCCCc1ccccc1S(=O)(=O)O`, the AC50 was 29.6 µM (active).
For the compound `CCN(CC)CCNc1ccc(CNC=O)c2sc3ccc(OC)cc3c(=O)c12`, the compound was classed as inactive.
As for `N#C[C@@H]1CC(F)(F)CN1C(=O)CNC1CC2CCC(C1)N2c1ncccn1` (stereo partly drawn), the compound was called inactive.
On the same count and under the same terms, the same measure for `O=C(O)Cc1cc(I)c(Oc2cc(I)c(O)c(I)c2)c(I)c1`: “inactive”.
